The values that follow come from the OligoGym collection.
Note: reference of the scale not given here.

The first test addresses SCAF4. Kind of test: pooled miR-30 sensor sort-seq; sequence = guide strand. The following applies: shRNA.
For TTAGTGATGAGAATCATCTTGG, the sensor-assay potency score (higher = more potent) came out at 0.534.

For TTTCTTGAGATCGAGATCGGGG, the sensor-assay potency score (higher = more potent) was -0.563.

Sequence TTGTCTGAAACAGCTGAGCCAC returned a sensor-assay potency score (higher = more potent) of -1.31.

On to TCTACCTGAATTGAACTGCTGC, for which the sensor-assay potency score (higher = more potent) is 0.449.

In turn, TTACACTTTTTGATGAACTTTT registered a sensor-assay potency score (higher = more potent) of -0.768.

As to TTGAGTTGTCTGAAACAGCTGA, the sensor-assay potency score (higher = more potent) turned out to be 0.384.

In turn, TAACATTTTCTGCTACTGGGGC yielded a sensor-assay potency score (higher = more potent) of -0.447.

The target in another test is SCAPER. The description is as above. The following applies: shRNA.
Turning to TTGAGCATCTGTCTTCTCTAGC, the sensor-assay potency score (higher = more potent) is -0.0428.

Sequence TTTTCTTCCATCATCCTGCGTC returned a sensor-assay potency score (higher = more potent) of 0.186.

Sequence TTATTTTACAGTCCACTGCAGT displayed a sensor-assay potency score (higher = more potent) of -0.733.

TTGATCTAGCAATTCTTCCTTC: the sensor-assay potency score (higher = more potent) was found to be 0.245.

For TTCATCTGGAACATAAACCGTC, the sensor-assay potency score (higher = more potent) stood at 0.155.

Sequence ATAATCTGCAAGGACATCGTTC yielded a sensor-assay potency score (higher = more potent) of -0.342.

TTCTTTATCACTGTCATCCTTT: the sensor-assay potency score (higher = more potent) is 0.0905.

TTAACAATTCTTCTACACGGGC showed a sensor-assay potency score (higher = more potent) of -0.521.

On to TTACATTCGACCACACTCTGAT, for which the sensor-assay potency score (higher = more potent) was 0.939.

TTGAGTGTAATTCTCCTTGGGA: the sensor-assay potency score (higher = more potent) was determined as 0.0508.

TAAACATTGATTGCATTGCAGA yielded a sensor-assay potency score (higher = more potent) of -1.19.

The target in a further test is SCG3. The test is described as above. The following applies: shRNA.
Sequence TTCTTCATGACTCTTCTCTGAT yielded a sensor-assay potency score (higher = more potent) of 0.0122.

For TTGTCATGTTTCTTCAACCATT, the sensor-assay potency score (higher = more potent) is -1.02.

Consider TAATCTTGTCTTCTTCTGCTTC, for which the sensor-assay potency score (higher = more potent) was -0.063.

With TAGTAGAGTCATAATCATCGAT, the sensor-assay potency score (higher = more potent) is 0.0703.

TAGTTTAGAAACAATCTTGTCA: the sensor-assay potency score (higher = more potent) came out at 0.211.

The sequence TTAATTTTTGTAAAACCTCTGC yielded a sensor-assay potency score (higher = more potent) of -0.0676.

In the case of TAGTTGATGAAGACCATCTGGA, the sensor-assay potency score (higher = more potent) turned out to be 0.192.

Consider TTTCAAGGTAGGAAACACCTTC, for which the sensor-assay potency score (higher = more potent) was 0.087.

TATTGTTCCATATTTCACCATC returned a sensor-assay potency score (higher = more potent) of -0.949.

In turn, TTTATGATCCAATCCACTCTTA registered a sensor-assay potency score (higher = more potent) of -0.0664.

Consider TTCTTATAGATTGTCTTTCTTT, for which the sensor-assay potency score (higher = more potent) was -0.774.

The target of another test is SCGB1D4. The test is described as above. Conditions: shRNA.
The sequence TGATCTCAGAAGCAACAGCTGG showed a sensor-assay potency score (higher = more potent) of -1.12.

In the case of AATAAGAAGACTGTGATCTCAG, the sensor-assay potency score (higher = more potent) is 0.355.

Turning to TTTTTAGTGAAGATCAGGGTGT, the sensor-assay potency score (higher = more potent) amounted to 0.0112.

For the sequence AAGTTTGGCAACTTGGAGGTTT, the sensor-assay potency score (higher = more potent) is -0.0937.

AAAGATATCTGATCGGTGCAGT came in with a sensor-assay potency score (higher = more potent) of 0.161.

On to TTCAATGAGAGTCGTTTCTTAA, for which the sensor-assay potency score (higher = more potent) is -0.987.

On to TTTCAATGAGAGTCGTTTCTTA, for which the sensor-assay potency score (higher = more potent) turned out to be 0.178.

For TATCTGATCGGTGCAGTGCTTC, the sensor-assay potency score (higher = more potent) was -0.707.

As to TTAAAAGATATCTGATCGGTGC, the sensor-assay potency score (higher = more potent) turned out to be 0.0419.

Sequence TCTTAAAAGATATCTGATCGGT gave a sensor-assay potency score (higher = more potent) of -0.48.

Take ATTAAGTTTGGCAACTTGGAGG: the sensor-assay potency score (higher = more potent) is -1.05.
